Key:
Assay in all cases: PBM binding z-score (relative to random genomic background probes); higher = stronger binding; sequences stand for … in GC…GCGATTGACAGCGTAGAATGAAGG
[1] = system: FXR:RXRa (NR concentration 270 nM, RXRa partner concentration 90 nM)
How it was run: (§1)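 Random background probes are the reference for binding z-scores. These scores derive from regression-normalized fluorescence on custom Agilent 4×180K protein-binding microarrays incubated 1 h with ligand-free nuclear receptor dimers. Binding was detected with antibodies against each partner (one per run).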

[2] = system: LXRa:RXRa (NR concentration 270 nM, RXRa partner concentration 90 nM)
How it was run: as §1

[3] = system: LXRa homodimer (NR concentration 270 nM)
How it was run: as §1

[4] = system: LXRb homodimer (NR concentration 270 nM)
How it was run: as §1

[5] = system: PPARa:RXRa (NR concentration 270 nM, RXRa partner concentration 90 nM)
How it was run: as §1

[6] = system: PPARg:RXRa (NR concentration 180 nM, RXRa partner concentration 90 nM)
How it was run: as §1

[7] = system: PPARg:RXRa 270nM:90nM, anti-RXR (NR concentration 270 nM, RXRa partner concentration 90 nM)
How it was run: as §1

[8] = system: PPARg:RXRa 30nM:10nM, anti-RXR (NR concentration 30 nM, RXRa partner concentration 10 nM)
How it was run: as §1

[9] = system: PPARg:RXRa 90nM:30nM, anti-RXR (NR concentration 90 nM, RXRa partner concentration 30 nM)
How it was run: as §1

[10] = system: PPARg:RXRa DBDmut IVT, anti-RXR (DBD mutation: RXRa K156A/R161A, NR concentration 270 nM, RXRa partner concentration 90 nM)
How it was run: as §1

[11] = system: PPARg:RXRa IVT, anti-PPARg (NR concentration 270 nM, RXRa partner concentration 90 nM)
How it was run: as §1

[12] = system: PPARg DBDmut:RXRa IVT, anti-PPARg (DBD mutation: PPARg1 K132A/R137A, NR concentration 270 nM, RXRa partner concentration 90 nM)
How it was run: as §1

[13] = system: PPARg DBDmut IVT, anti-PPARg (DBD mutation: PPARg1 K132A/R137A, NR concentration 270 nM)
How it was run: as §1

[14] = system: PPARg homodimer (NR concentration 180 nM)
How it was run: as §1

[15] = system: PXR:RXRa (NR concentration 270 nM, RXRa partner concentration 90 nM)
How it was run: as §1

[16] = system: PXR homodimer (NR concentration 270 nM)
How it was run: as §1

[17] = system: RARa:RXR (NR concentration 270 nM, RXRa partner concentration 90 nM)
How it was run: as §1

[18] = system: RARa homodimer (NR concentration 270 nM)
How it was run: as §1

[19] = system: RARb:RXRa (NR concentration 270 nM, RXRa partner concentration 90 nM)
How it was run: as §1

[20] = system: LXRb:RXRa (NR concentration 270 nM, RXRa partner concentration 90 nM)
How it was run: as §1

Row | Sequence | PBM binding z-score [1] | PBM binding z-score [2] | PBM binding z-score [3] | PBM binding z-score [4] | PBM binding z-score [5] | PBM binding z-score [6] | PBM binding z-score [7] | PBM binding z-score [8] | PBM binding z-score [9] | PBM binding z-score [10] | PBM binding z-score [11] | PBM binding z-score [12] | PBM binding z-score [13] | PBM binding z-score [14] | PBM binding z-score [15] | PBM binding z-score [16] | PBM binding z-score [17] | PBM binding z-score [18] | PBM binding z-score [19] | PBM binding z-score [20]
1 | ATATGTAGGTTACCGGGTCATTCAGTTTGCGCAT | 3.18 | 3.3 | 1.31 | 0.869 | 5.44 | 8.51 | 7.05 | 4.85 | 6.88 | 8.02 | 8.28 | 6.4 | 4.2 | 3.3 | 4.35 | 9.95 | 4.52 | 0.996 | 2.76 | –
2 | CAAACTAGGCCAAGGTCAAAGTCGGTTTGTGCCA | 4.09 | 3.76 | 2.16 | 0.128 | 4.79 | 6.27 | 6.01 | 3.89 | 5.74 | 6.88 | 6.61 | 0.98 | 0.266 | 1.87 | 4.28 | 1.2 | 3.97 | 0.776 | 4.07 | –
3 | AGAATGAGGTTACCAAAGATCAGTGAAACGCTTG | 1.73 | 6.11 | 0.0874 | -0.00616 | 3.4 | 2.6 | 2.57 | 1.19 | 2.06 | 4.06 | 3.2 | 1.32 | 0.399 | 0.652 | 1.56 | 0.0456 | 1.9 | 0.395 | 2.06 | –
4 | GTACCAAGGTGAATAGGTCGTTGATGAGTAGGCG | 0.835 | 0.771 | -0.075 | -0.364 | 2.08 | 1.61 | 1.8 | 0.486 | 1.17 | 1.99 | 2.78 | 0.41 | 0.294 | 1.84 | 0.719 | -0.224 | 1.72 | 0.00144 | 1.94 | –
5 | CTATGTAGGTGAAGGGGGTCATTCAGTTTGAAAG | 4.41 | 4.45 | 1.53 | – | 6.36 | – | 8.53 | 7.28 | 8.98 | 7.88 | 8.11 | – | – | 2.81 | 5.89 | 9.91 | 6.01 | 0.852 | 3.52 | 5.87
6 | AGAGTGAGGTTACCAAAGATCAGGGAAACGCTTG | 2.09 | 6.39 | 0.104 | 0.461 | 3.01 | 1.54 | 1.63 | 0.448 | 1.15 | 1.07 | 1.49 | -0.228 | -0.0667 | 0.744 | 1.7 | 0.558 | 1.97 | 0.667 | 2.48 | –
7 | CGTCAAAGTTAAAGGTAACGTAACAGAAAGCAGC | 0.0396 | 0.253 | -0.0511 | -0.0705 | 1.46 | 1.59 | 2.59 | 0.527 | 1.65 | 0.379 | 1.17 | 0.513 | 0.594 | 0.332 | 0.394 | 0.0362 | 0.981 | 0.438 | 1.02 | –
8 | CCTACTGGGCCACGAAAGGTGATTGATTCAGTGA | -0.0481 | 0.0469 | -0.496 | -0.883 | 1.75 | 2.08 | 1.68 | 0.232 | 0.958 | 5.14 | 5.37 | -0.117 | -0.709 | 0.352 | 0.0244 | -0.433 | 0.698 | -0.285 | 0.929 | –
9 | GCTTACGGGTCAAAAGTTATAGCATGAATAGAAT | 5.09 | 3.43 | 0.0533 | 0.409 | 5.64 | 6.49 | 6.55 | 4.03 | 6.2 | 3.77 | 3.87 | 1.08 | 1.18 | 1.4 | 2.94 | 0.168 | 3.7 | 0.546 | 3.16 | –
10 | CCTTACGGGTCACTCAAGGTTATAGCATCGGAGT | 5.96 | 7.83 | 3.32 | -0.133 | 4.73 | 3.97 | 4.48 | 1.55 | 3.36 | 2.86 | 3.83 | 1.98 | 1.29 | 3.87 | 6.13 | 1.3 | 4.95 | 0.631 | 4.07 | –
11 | TAGCCTCGGTCATTCAGGGGCCAGTATAGAAAGC | 1.19 | 1.14 | 0.485 | 0.157 | 0.242 | -0.061 | -0.248 | -0.569 | -0.514 | -0.712 | 0.476 | 0.246 | -0.322 | 0.0789 | -0.0122 | -0.574 | 0.667 | -0.375 | 2.68 | –
12 | TGTCAAAGTTCTAAGGTAACGTAAGTATCCACAC | 0.449 | 0.196 | -0.388 | -0.268 | 0.624 | 0.871 | 1.41 | 0.457 | 1.15 | -0.558 | 1.37 | 1.07 | 0.895 | 0.299 | 0.23 | 0.0534 | 1.09 | 0.0558 | 0.779 | –
13 | ACTCGGAGGACAAAGGTCAGAACTACGCCAGTGA | 3.87 | 4.07 | 1.47 | 1.03 | 4.61 | 7.34 | 7.11 | 4.87 | 7.69 | 0.613 | 3.35 | 0.492 | -0.388 | 4.36 | 3.9 | 0.428 | 4.98 | 2.66 | 4.04 | –
14 | AATACAGGGTGATCGTAGGCCAGAGTACGCACAG | -0.0324 | 0.162 | -0.234 | -0.0404 | 0.576 | 1.2 | 0.407 | 0.131 | 0.149 | 0.342 | 1.51 | 0.927 | 0.662 | 0.342 | 0.0587 | 0.139 | 0.29 | 0.275 | 0.432 | –

Reference: the supplement of paper PMC6555819
